Data: PubChem BioAssay (NCI)
Where “and” joins values, the source holds several entries; their conditions need not be identical. Equal values may be shown once. The panel holds about 79,000 compounds, 15% with a hit somewhere; the sample as a whole holds those more often. Some compounds were tested as several samples or in several runs, with calls that do not always agree. Calls of active or inactive are those of the source. No stated cut-off is given here; in the data, active means growth inhibition above about 70%; inactive means the rest.

assay: NCI Yeast Anticancer Drug Screen. Data for the bub3 strain (AID 167); conditions: S. cerevisiae bub3 mutant strain, at 50.0 µM (retest, dose inferred, filed as 5.0), stronger effect = higher value
Summary of the method: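 In this screen, a yeast mutant lacking normal mitotic checkpoint function is challenged with compound. Relative growth versus vehicle gives the inhibition value.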

Row | SMILES | growth inhibition
1 | O=C(c1ccc(Br)cc1)C1C(c2ccccc2)N1C1CCCCC1 (stereo not drawn) | 94% (active)
2 | Cc1cccc2cc3ccccc3c[n+]12 | 57% (inactive)
3 | Cc1ccc(P(=O)(c2ccc(C)cc2)c2ccc(C)cc2)cc1.Cc1ccc(P(=O)(c2ccc(C)cc2)c2ccc(C)cc2)cc1.[Cl][Sn]([Cl])([Cl])[Cl] | 72% (active)
4 | c1ccc(P(CCP(c2ccccc2)c2ccccc2)CCP(c2ccccc2)c2ccccc2)cc1 | 96% (active)
5 | O=[N+]([O-])c1cc2c([N+](=O)[O-])cccc2o1 | 98% (active)
6 | O=C1CCC[N]1[Hg][N]1CCCC1=O | 98% (active)
7 | Oc1c(Cl)c(Cl)c(Cl)c(Cl)c1Cl.[Cu+2] | 97% (active)
8 | ClCCN(CCCl)c1ccc(C=NCCCCN=Cc2ccc(N(CCCl)CCCl)cc2)cc1 | 3% (inactive)
9 | CC(C(=O)C1CCCCC1)[n+]1ccccc1 (stereo not drawn) | 1% (inactive)
10 | CN(C)CC1CCCCC1=O (stereo not drawn) | -26% (inactive)
11 | CSc1nncc(=O)[nH]1.[Hg] | 99% (active)
12 | CNC(=O)N1CN(c2ccccc2)C2(CCN(CCCC(=O)c3ccc(F)cc3)CC2)C1=O | 59% (inactive)
13 | O=C(OCc1ccccc1)C(C(Cl)c1ccccc1)N(Cc1ccccc1)Cc1ccccc1 (stereo not drawn) | 49% (inactive)
14 | O=C1C=C(Cl)C(=O)C=C1Cl | 99% (active)
15 | CC(=O)[O][Hg][c]1ccccc1N | 98% (active)
16 | CCOP(=O)(Cc1cccc2ccccc12)OCC | 2% (inactive)
17 | Nc1c(Cl)cccc1C(=O)O | 1% (inactive)
18 | CC(=O)O[C@H]1CC[C@H]2[C@@H]3CCC4=CC(=O)CC[C@@H]4[C@H]3CC[C@]12C | 84% (active)
19 | C1CC[N-]CC1.CC(=N\O)/C(C)=N/O.CC(=N\O)/C(C)=N/O.OC1[CH-]CCCC1.[Co+2] | 13% (inactive)
20 | c1ccc(C(C(=Nc2ccc(Cc3ccc(N=C(C(c4ccccc4)c4ccccc4)N4CC4)cc3)cc2)N2CC2)c2ccccc2)cc1 | 87% (active)

Row | SMILES | growth inhibition
21 | CCN(Cc1ccccc1)CC(O)c1ccc(Cl)c(Cl)c1 (stereo not drawn) | 98% (active)
22 | CC(=O)OC1C(O)C(C)OC(OC2C(OC(=O)C3CCC4C(C3)OC3(CC(OC(=O)/C=C/c5ccccc5)C(C)CO3)C43CO3)OC(C)C(O)C2OC(C)=O)C1O (stereo not drawn) | 98% (active)
23 | CCCCC(CC)CNP(=S)(NCC(CC)CCCC)NCC(CC)CCCC (stereo not drawn) | 37% (inactive)
24 | Oc1c(-c2ccccc2)cc(-[n+]2c(-c3ccccc3)cc(-c3ccccc3)cc2-c2ccccc2)cc1-c1ccccc1 | 99% (active)
25 | Cc1ccc([C@H]2N[C@@H]2c2ccccn2)cc1 | -2% (inactive)
26 | CC[CH2][Sn]([CH2]CC)([CH2]CC)[CH2]CCBr | 99% (active)
27 | O=[N+]([O-])c1cc(S(=O)(=O)F)ccc1S | 90% (active)
28 | CCCCN(CCCC)CCc1ccc(OC(=O)c2ccc(N)cc2)cc1 | 84% (active)
29 | Cc1ccc(C(=O)OC(C(=O)O)C(OC(=O)c2ccc(C)cc2)C(=O)O)cc1 (stereo not drawn) (tested in a mixture with another compound) | 88% (active)
30 | N#C[S-].[Ce+3].c1ccc(-c2ccccn2)nc1.c1ccc(-c2ccccn2)nc1.c1ccc(-c2ccccn2)nc1 | 98% (active)
31 | Nc1nc(N)c(-c2ccc(Cl)c(Cl)c2)c(CCc2ccc(CNC(=O)c3ccc(S(=O)(=O)F)cc3)cc2)n1 | 54% (inactive)
32 | CC1C2C=CC1C(c1c3ccc(=O)c(O)c-3oc3c(O)c(O)ccc13)C2C(=O)O (stereo not drawn) | 37% (inactive)
33 | O=C(O)CN(CCN(CC(=O)O)CC(=O)O)CC(=O)O | 66% (inactive)
34 | O=S(=O)(F)c1ccc(Cl)cc1C[P+](c1ccccc1)(c1ccccc1)c1ccccc1 | 82% (active)
35 | Oc1ccc2ccccc2c1O | 90% (active)
36 | COC1=[C]([Hg][Br])C(OC)OC1OC (stereo not drawn) | 99% (active)
37 | Nc1nc(CCl)cs1 | -7% (inactive)
38 | CCC(C)N1CN(c2ccccc2)C2(CCN(CCCC3(c4ccc(F)cc4)OCCO3)CC2)C1=O (stereo not drawn) | 94% (active)
39 | COc1ccc(NP(=S)(Nc2ccc(OC)cc2)c2ccccc2)cc1 | 78% (active)

same assay, conditions: S. cerevisiae bub3 mutant strain, at 50.0 µM, stronger effect = higher value

Row | SMILES | growth inhibition
40 | O=C(c1ccc(Br)cc1)C1C(c2ccccc2)N1C1CCCCC1 (stereo not drawn) | 95% (active)
41 | Cc1cccc2cc3ccccc3c[n+]12 | 54.2% (inactive)
42 | Cc1ccc(P(=O)(c2ccc(C)cc2)c2ccc(C)cc2)cc1.Cc1ccc(P(=O)(c2ccc(C)cc2)c2ccc(C)cc2)cc1.[Cl][Sn]([Cl])([Cl])[Cl] | 76.2% (active)
43 | c1ccc(P(CCP(c2ccccc2)c2ccccc2)CCP(c2ccccc2)c2ccccc2)cc1 | 92.8% (active)
44 | O=[N+]([O-])c1cc2c([N+](=O)[O-])cccc2o1 | 99.5% (active)
45 | O=C1CCC[N]1[Hg][N]1CCCC1=O | 93.8% (active)
46 | Oc1c(Cl)c(Cl)c(Cl)c(Cl)c1Cl.[Cu+2] | 89.5% (active)
47 | ClCCN(CCCl)c1ccc(C=NCCCCN=Cc2ccc(N(CCCl)CCCl)cc2)cc1 | 7.15% (inactive)
48 | CC(C(=O)C1CCCCC1)[n+]1ccccc1 (stereo not drawn) | 11.2% (inactive)
49 | CN(C)CC1CCCCC1=O (stereo not drawn) | 35% (inactive) and -23.4% (inactive) and -3.6% (inactive)
50 | CSc1nncc(=O)[nH]1.[Hg] | 99.2% (active)
51 | CNC(=O)N1CN(c2ccccc2)C2(CCN(CCCC(=O)c3ccc(F)cc3)CC2)C1=O | 76% (active)
52 | O=C(OCc1ccccc1)C(C(Cl)c1ccccc1)N(Cc1ccccc1)Cc1ccccc1 (stereo not drawn) | 67.7% (inactive)
53 | O=C1C=C(Cl)C(=O)C=C1Cl | 99.3% (active)
54 | CC(=O)[O][Hg][c]1ccccc1N | 92.1% (active)
55 | CCOP(=O)(Cc1cccc2ccccc12)OCC | 19.9% (inactive)
56 | Nc1c(Cl)cccc1C(=O)O | 23.9% (inactive)
57 | CC(=O)O[C@H]1CC[C@H]2[C@@H]3CCC4=CC(=O)CC[C@@H]4[C@H]3CC[C@]12C | 76.2% (active)
58 | C1CC[N-]CC1.CC(=N\O)/C(C)=N/O.CC(=N\O)/C(C)=N/O.OC1[CH-]CCCC1.[Co+2] | -5.4% (inactive)
59 | c1ccc(C(C(=Nc2ccc(Cc3ccc(N=C(C(c4ccccc4)c4ccccc4)N4CC4)cc3)cc2)N2CC2)c2ccccc2)cc1 | 85.8% (active)

Row | SMILES | growth inhibition
60 | CCN(Cc1ccccc1)CC(O)c1ccc(Cl)c(Cl)c1 (stereo not drawn) | 70.3% (active)
61 | CC(=O)OC1C(O)C(C)OC(OC2C(OC(=O)C3CCC4C(C3)OC3(CC(OC(=O)/C=C/c5ccccc5)C(C)CO3)C43CO3)OC(C)C(O)C2OC(C)=O)C1O (stereo not drawn) | 92.2% (active)
62 | CCCCC(CC)CNP(=S)(NCC(CC)CCCC)NCC(CC)CCCC (stereo not drawn) | 13.4% (inactive)
63 | Oc1c(-c2ccccc2)cc(-[n+]2c(-c3ccccc3)cc(-c3ccccc3)cc2-c2ccccc2)cc1-c1ccccc1 | 89.8% (active)
64 | Cc1ccc([C@H]2N[C@@H]2c2ccccn2)cc1 | -2.75% (inactive)
65 | CC[CH2][Sn]([CH2]CC)([CH2]CC)[CH2]CCBr | 99.7% (active)
66 | O=[N+]([O-])c1cc(S(=O)(=O)F)ccc1S | 91.8% (active)
67 | CCCCN(CCCC)CCc1ccc(OC(=O)c2ccc(N)cc2)cc1 | 79% (active)
68 | Cc1ccc(C(=O)OC(C(=O)O)C(OC(=O)c2ccc(C)cc2)C(=O)O)cc1 (stereo not drawn) (tested in a mixture with another compound) | 23.3% (inactive) and 93% (active)
69 | N#C[S-].[Ce+3].c1ccc(-c2ccccn2)nc1.c1ccc(-c2ccccn2)nc1.c1ccc(-c2ccccn2)nc1 | 92.3% (active)
70 | Nc1nc(N)c(-c2ccc(Cl)c(Cl)c2)c(CCc2ccc(CNC(=O)c3ccc(S(=O)(=O)F)cc3)cc2)n1 | 68.9% (inactive)
71 | CC1C2C=CC1C(c1c3ccc(=O)c(O)c-3oc3c(O)c(O)ccc13)C2C(=O)O (stereo not drawn) | -8.35% (inactive)
72 | O=C(O)CN(CCN(CC(=O)O)CC(=O)O)CC(=O)O | 60.7% (inactive) and 38% (inactive) and 53.3% (inactive)
73 | O=S(=O)(F)c1ccc(Cl)cc1C[P+](c1ccccc1)(c1ccccc1)c1ccccc1 | 38.2% (inactive)
74 | Oc1ccc2ccccc2c1O | 70% (active)
75 | COC1=[C]([Hg][Br])C(OC)OC1OC (stereo not drawn) | 98.9% (active)
76 | Nc1nc(CCl)cs1 | 52.4% (inactive) and 4.7% (inactive)
77 | CCC(C)N1CN(c2ccccc2)C2(CCN(CCCC3(c4ccc(F)cc4)OCCO3)CC2)C1=O (stereo not drawn) | 7.55% (inactive)
78 | COc1ccc(NP(=S)(Nc2ccc(OC)cc2)c2ccccc2)cc1 | 67.6% (inactive)
